A short description of assay [1]: NCI Yeast Anticancer Drug Screen. Data for the rad50 strain (AID 155).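 Further: 0% = growth of vehicle-only cultures of the same strain.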 To be noted: S. cerevisiae rad50 strain growth inhibition, active compounds read high. In a few lines: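 DNA repair mutant yeast, compound exposure, growth read-out; inhibition is taken relative to vehicle.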
The nature of assay [2]: NCI Yeast Anticancer Drug Screen. Data for the mec2-1 strain (AID 157). Particulars: S. cerevisiae mec2-1 strain, active compounds read high. The method, boiled down: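 mec2-1 yeast strain, carrying an alteration in DNA damage repair or cell cycle control, was exposed to compounds; growth inhibition was measured relative to vehicle-treated controls.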
Assay [3] in a line: NCI Yeast Anticancer Drug Screen. Data for the sgs1 mgt1 strain (AID 161).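 Further: 0% = growth of cultures given vehicle only.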 To be noted: S. cerevisiae sgs1 mgt1 strain, active compounds read high. In a few lines:
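Growth of a repair-deficient yeast mutant was monitored after compound treatment and expressed as inhibition relative to vehicle-treated cultures.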

Assay [4] can be described thus: NCI Yeast Anticancer Drug Screen. Data for the cln2 rad14 strain (AID 165).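 Further: 0% = growth equal to vehicle treated cultures.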 Particulars: S. cerevisiae cln2 rad14 strain, active compounds read high. In a few lines: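 Yeast carrying cln2 and rad14 alterations (cell cycle control and DNA damage repair) were exposed to compounds. Growth inhibition was measured against vehicle-treated controls.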
Assay [5] can be described thus: NCI Yeast Anticancer Drug Screen. Data for the bub3 strain (AID 167). Particulars: S. cerevisiae bub3 mutant strain, active compounds read high. In a few lines:
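In this screen, a yeast mutant lacking normal mitotic checkpoint function is challenged with compound. Relative growth versus vehicle gives the inhibition value.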

The nature of assay [6]: NCI Yeast Anticancer Drug Screen. Data for the mlh1 rad18 strain (AID 175). Particulars: S. cerevisiae mlh1 rad18 strain growth inhibition, active compounds read high. In a few lines: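 Growth inhibition of the yeast strain was measured after compound exposure and expressed relative to vehicle-treated controls. The strain carries defined defects in DNA damage repair.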
Setting [7] is: at 5.0 µM (retest, dose inferred, filed as 0.5).
Where [8] appears, read: at 50.0 µM (retest, dose inferred, filed as 5.0).

The text below walks through data of PubChem BioAssay (NCI).

Compounds without any hit were thinned out: in the full panel of roughly 79,000, 15% have a hit. Unmarked numbers belong to inactive results. Calls of active or inactive are those of the source. No stated cut-off is given here; in the data, active means growth inhibition above about 70%; inactive means the rest.

Regarding `CCO[Si](CC)(OCC)OCC`, the growth inhibition in assay [1] (setting [7]) is -3%; in assay [1] (setting [8]), 2%; in assay [1] (at 50.0 µM), 27.1%; in assay [2] (setting [7]) it was -6%; in assay [2] (setting [8]) it was -3%; in assay [2] (at 50.0 µM) it was 4.4%. For the same molecule, the growth inhibition was 4% in assay [3] (setting [7]); 3% in assay [3] (setting [8]); -12.2% in assay [3] (at 50.0 µM); 0% in assay [4] (setting [7]); 3% in assay [4] (setting [8]); 81.1% (active) in assay [4] (at 50.0 µM). In addition, the growth inhibition was -3% in assay [5] (setting [7]); 6% in assay [5] (setting [8]); -6% in assay [5] (at 50.0 µM); -2% in assay [6] (setting [7]); 3% in assay [6] (setting [8]); 31.8% in assay [6] (at 50.0 µM).

With `Oc1ccc2ccccc2c1/C=N\Sc1ccccc1`, the growth inhibition in assay [1] (setting [7]) was 11%; in assay [1] (setting [8]), 99% (active); in assay [1] (at 50.0 µM), 97.5% (active); in assay [2] (setting [7]), 18%; in assay [2] (setting [8]), 99% (active); in assay [2] (at 50.0 µM), 99.3% (active). Moreover, the growth inhibition in assay [3] (setting [7]) was 15%; in assay [3] (setting [8]) it was 99% (active); in assay [3] (at 50.0 µM) it was 98.5% (active); in assay [4] (setting [7]), 7%; in assay [4] (setting [8]) it was 99% (active); in assay [4] (at 50.0 µM), 41%. The growth inhibition in assay [5] (setting [7]) is -2%; in assay [5] (setting [8]), 99% (active); in assay [5] (at 50.0 µM) it was 98.1% (active); in assay [6] (setting [7]), 6%; in assay [6] (setting [8]), 99% (active); in assay [6] (at 50.0 µM), 99% (active).

In the case of `CSC(=Nc1ccc(Cl)cc1)N1CC=Cc2ccccc21`, the growth inhibition in assay [1] (setting [7]) is 2%; in assay [1] (setting [8]) it was -1%; in assay [1] (at 50.0 µM), -1.85%; in assay [2] (setting [7]), -13%; in assay [2] (setting [8]), 12%; in assay [2] (at 50.0 µM), 5.85%. Besides, the growth inhibition was -15% in assay [3] (setting [7]); 23% in assay [3] (setting [8]); 43.4% in assay [3] (at 50.0 µM); 9% in assay [4] (setting [7]); -4% in assay [4] (setting [8]); 42.8% in assay [4] (at 50.0 µM). The growth inhibition in assay [5] (setting [7]) is 49%; in assay [5] (setting [8]) it was 82% (active); in assay [5] (at 50.0 µM), 81.8% (active); in assay [6] (setting [7]) it was 0%; in assay [6] (setting [8]), -1%; in assay [6] (at 50.0 µM) it was 12.3%.

As for `Oc1ccc(Cl)cc1-c1ccccc1`, the growth inhibition in assay [1] (setting [7]) is -1%; in assay [1] (setting [8]), 86% (active); in assay [1] (at 50.0 µM) it was 94.1% (active); in assay [2] (setting [7]) it was -15%; in assay [2] (setting [8]) it was 83% (active); in assay [2] (at 50.0 µM) it was 97% (active). In addition, the growth inhibition in assay [3] (setting [7]) was -13%; in assay [3] (setting [8]), 76% (active); in assay [3] (at 50.0 µM), 90.2% (active); in assay [4] (setting [7]) it was -48%; in assay [4] (setting [8]) it was 68%; in assay [4] (at 50.0 µM) it was 74.2% (active). Besides, the growth inhibition in assay [5] (setting [7]) was 1%; in assay [5] (setting [8]), 68%; in assay [5] (at 50.0 µM), 94.7% (active); in assay [6] (setting [7]) it was 11%; in assay [6] (setting [8]), 91% (active); in assay [6] (at 50.0 µM), 91.7% (active).

In the case of `CN(C)CCCNc1cc(O)c2c(c1O)C(=O)c1ccccc1C2=O`, the growth inhibition was 22% in assay [1] (setting [7]); 98% (active) in assay [1] (setting [8]); 99.2% (active) in assay [1] (at 50.0 µM); 18% in assay [2] (setting [7]); 94% (active) in assay [2] (setting [8]); 97.6% (active) in assay [2] (at 50.0 µM). The growth inhibition in assay [3] (setting [7]) is 26%; in assay [3] (setting [8]), 96% (active); in assay [3] (at 50.0 µM) it was 98.3% (active); in assay [4] (setting [7]) it was -16%; in assay [4] (setting [8]), 94% (active); in assay [4] (at 50.0 µM) it was 94.8% (active). For the same molecule, the growth inhibition in assay [5] (setting [7]) is 13%; in assay [5] (setting [8]) it was 97% (active); in assay [5] (at 50.0 µM), 98.3% (active); in assay [6] (setting [7]), 16%; in assay [6] (setting [8]) it was 98% (active); in assay [6] (at 50.0 µM), 99% (active).

As for `N=Nc1c(OC(=O)Nc2ccccc2)[nH]c2ccccc12`, the growth inhibition in assay [1] (setting [7]) is -3%; in assay [1] (setting [8]), 67%; in assay [1] (at 50.0 µM), 8.65%; in assay [2] (setting [7]), 20%; in assay [2] (setting [8]), 63%; in assay [2] (at 50.0 µM), -6.3%. Besides, the growth inhibition in assay [3] (setting [7]) is -1%; in assay [3] (setting [8]), 69%; in assay [3] (at 50.0 µM) it was 13.8%; in assay [4] (setting [7]), 9%; in assay [4] (setting [8]), 40%; in assay [4] (at 50.0 µM), 63.9%. Further, the growth inhibition in assay [5] (setting [7]) was 1%; in assay [5] (setting [8]) it was 84% (active); in assay [5] (at 50.0 µM), 31.9%; in assay [6] (setting [7]), -3%; in assay [6] (setting [8]), 85% (active); in assay [6] (at 50.0 µM), 71.5% (active).

With `COc1cc2c(c(O)c1C)C(=O)C(Cl)=CC2=O`, the growth inhibition in assay [1] (setting [7]) was 99% (active); in assay [1] (setting [8]), 99% (active); in assay [1] (at 50.0 µM), 99.1% (active); in assay [2] (setting [7]), 99% (active); in assay [2] (setting [8]), 99% (active); in assay [2] (at 50.0 µM), 99.2% (active). Also, the growth inhibition was 99% (active) in assay [3] (setting [7]); 98% (active) in assay [3] (setting [8]); 99.3% (active) in assay [3] (at 50.0 µM); 98% (active) in assay [4] (setting [7]); 98% (active) in assay [4] (setting [8]); 98.9% (active) in assay [4] (at 50.0 µM). Besides, the growth inhibition in assay [5] (setting [7]) was 99% (active); in assay [5] (setting [8]), 99% (active); in assay [5] (at 50.0 µM), 99.2% (active); in assay [6] (setting [7]), 99% (active); in assay [6] (setting [8]), 99% (active); in assay [6] (at 50.0 µM), 99.2% (active).

For `OC(CBr)C[n+]1cccc2cc(Cl)ccc21` (configuration not stated), the growth inhibition in assay [1] (setting [7]) is 6%; in assay [1] (setting [8]), 5%; in assay [1] (at 50.0 µM), -40%; in assay [2] (setting [7]) it was 1%; in assay [2] (setting [8]) it was 3%; in assay [2] (at 50.0 µM) it was -13.4%. Besides, the growth inhibition was -1% in assay [3] (setting [7]); 9% in assay [3] (setting [8]); -28.6% in assay [3] (at 50.0 µM); -1% in assay [4] (setting [7]); -6% in assay [4] (setting [8]); 39.8% in assay [4] (at 50.0 µM). The growth inhibition in assay [5] (setting [7]) is -1%; in assay [5] (setting [8]) it was 6%; in assay [5] (at 50.0 µM), 2.8%; in assay [6] (setting [7]), 2%; in assay [6] (setting [8]), -2%; in assay [6] (at 50.0 µM) it was -5.8%.

On to `Cc1ccc(N2C(=O)C(Cl)=C(Cl)C2=O)cc1`, for which the growth inhibition in assay [1] (setting [7]) is 11%; in assay [1] (setting [8]), 99% (active); in assay [1] (at 50.0 µM) it was 99.3% (active); in assay [2] (setting [7]), 12%; in assay [2] (setting [8]), 100% (active); in assay [2] (at 50.0 µM), 99.4% (active). Moreover, the growth inhibition is 20% in assay [3] (setting [7]); 100% (active) in assay [3] (setting [8]); 99.5% (active) in assay [3] (at 50.0 µM); 8% in assay [4] (setting [7]); 99% (active) in assay [4] (setting [8]); 98.8% (active) in assay [4] (at 50.0 µM). Further, the growth inhibition in assay [5] (setting [7]) is 16%; in assay [5] (setting [8]), 99% (active); in assay [5] (at 50.0 µM) it was 99.3% (active); in assay [6] (setting [7]), 14%; in assay [6] (setting [8]), 100% (active); in assay [6] (at 50.0 µM) it was 97.5% (active).
